Measurements as given in PubChem BioAssay (NCI).
This is part of a sample that, as a whole, favours compounds with a hit. Of some 83,000 tested, about 20% had one in any assay.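 How to read the values: 0–100, growth inhibition (40 = 60% inhibited); 0, no net growth; -100 to 0, cell death (-40 = 40% of starting cells died; -100 = all dead).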 Unmarked numbers belong to inactive results. Activity calls are given as the source filed them. How the source made its calls: active means growth percent below 10; inactive means the rest.

Assays:
Assay in all cases: NCI-60 one-dose screen, 48 h (100 = growth as untreated, 0 = no growth, -100 = all killed)
Settings in all cases: 10 µM
[1] = test system: DU-145 prostate
[2] = test system: MDA-MB-231 breast
[3] = test system: RXF 393 renal
[4] = test system: SF-268 CNS
[5] = test system: SF-295 CNS
[6] = test system: SF-539 CNS
[7] = test system: UACC-257 melanoma
[8] = test system: M14 melanoma
[9] = test system: HCT-15 colon
[10] = test system: HT29 colon
[11] = test system: SNB-75 CNS
[12] = test system: SNB-19 CNS
[13] = test system: U251 CNS
[14] = test system: PC-3 prostate
[15] = test system: SK-MEL-5 melanoma
[16] = test system: UACC-62 melanoma
[17] = test system: SK-MEL-28 melanoma
[18] = test system: MALME-3M melanoma
[19] = test system: LOX IMVI melanoma
[20] = test system: K-562 leukemia

| SMILES | growth [1] | growth [2] | growth [3] | growth [4] | growth [5] | growth [6] | growth [7] | growth [8] | growth [9] | growth [10] | growth [11] | growth [12] | growth [13] | growth [14] | growth [15] | growth [16] | growth [17] | growth [18] | growth [19] | growth [20] |
| --- | --- | --- | --- | --- | --- | --- | --- | --- | --- | --- | --- | --- | --- | --- | --- | --- | --- | --- | --- | --- |
| CC1C(=NC(=O)c2cnccn2)C(C)C(c2ccc(Cl)cc2)NC1c1ccncc1 (stereo not drawn) | 114% | 97% | 100% | 108% | 117% | 86.1% | 94.3% | 91.9% | 78.8% | 73% | 78.5% | 88.4% | 76.4% | 75.6% | 88.2% | 91.3% | 101% |  |  |  |
| COc1cc(C2CC(c3cc(Cl)c(C)cc3O)=NN2c2ccc(S(N)(=O)=O)cc2)cc(OC)c1OC (stereo not drawn) | 35.9% | -8.53% (active) | -2.73% (active) | 24.6% | 22% | 2.6% (active) | 44.7% | -26.5% (active) | 16.7% | 1.52% (active) | 45.7% | 48.7% | 16.9% |  | -4.95% (active) | 16.3% | 31.7% | 31.9% | 16.2% |  |
| O=C1c2c(c(=O)[nH]c3ccccc23)CCN1Cc1ccccc1 | 122% | 98.4% | 111% | 110% | 104% | 90.4% | 104% | 102% | 96.6% | 99.3% | 79.8% | 99.6% | 103% | 84.9% | 108% | 97.1% | 107% |  |  |  |
| Cc1cc(Cl)ccc1Nc1nc(C(F)(F)F)ccc1C(=O)N/N=C/c1c(Cl)cccc1Cl |  | -17.2% (active) |  | 12.8% | -37.7% (active) | 5.69% (active) | 13.1% | 7.93% (active) | 9.11% (active) | 3.29% (active) | -16.4% (active) | 13.5% | -1.74% (active) | -13.7% (active) | -85.4% (active) |  | 24.7% |  | 10% | 7.36% (active) |
